# Shown are actives, neighbours in structure and some others; about 4.7% of the full set was active somewhere.
# D1 potentiator: potentiators of human D1 dopamine receptor. AID 504651. potentiation, % at 10 µM. hit rate 0.036% among 360,000. HEK293 TREx D1 cells, calcium flux, dopamine EC20 potentiation. P21728; in the data active means potentiation above about 30%; further: 0% is about no effect
# D1 antagonist: antagonists of human D1 dopamine receptor; P21728; HEK293 TREx D1 cells, calcium flux, dopamine EC80; hits give low values; activity change, negative = inhibition, % at 10 µM; hit rate 3.2% among 360,000; in the data active means activity change below about -30%; further: on the % scale 0 is the no-effect control and ±100 the full control effect
#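 Kinetic fluorescence of a calcium dye serves as the read-out. D1-expressing Hek293 Trex cells, induced overnight at 30 C, are exposed to compound for 180 s before an EC80 dopamine addition, then read 180 s further.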
# TRHR PAM: TRH receptor (human) allosteric enhancement; P34981; TRHR cells, fluo-8 calcium fluorescence, EC20 TRH enhancement; enhancement, % at 2 µM; hit rate 0.66% among 360,000; AID 493056; in the data active means enhancement above about 30%; further: 0% is about no effect
# Target sequence (P34981 whole entry, looked up): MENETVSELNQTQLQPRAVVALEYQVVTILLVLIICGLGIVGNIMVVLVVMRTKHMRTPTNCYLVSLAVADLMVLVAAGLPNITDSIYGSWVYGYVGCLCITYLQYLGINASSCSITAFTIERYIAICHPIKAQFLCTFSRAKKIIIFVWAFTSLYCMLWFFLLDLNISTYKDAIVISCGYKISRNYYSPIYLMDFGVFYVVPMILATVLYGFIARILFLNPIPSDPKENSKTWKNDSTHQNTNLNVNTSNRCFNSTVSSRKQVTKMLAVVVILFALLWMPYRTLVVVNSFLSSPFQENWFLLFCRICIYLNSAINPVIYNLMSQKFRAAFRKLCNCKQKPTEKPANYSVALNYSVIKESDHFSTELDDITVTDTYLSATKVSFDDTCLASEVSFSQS
#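 Enhancer read-out: after compound pinning and an initial kinetic agonist-mode read, an EC20 of TRH (10 nM final) was injected and fluo-8 calcium signal (Ex 480/Em 530) followed at 1 s/cycle for 100 cycles in TRHR-expressing cells.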
# D1 agonist: activates the human D1 dopamine receptor. AID 504660. hit rate 1% among 360,000. activation, % at 2 µM. P21728. HEK293 T-REx D1 cells, calcium flux, agonist mode; further: 0% is about no effect
#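 Inducible HEK293 T-REx D1 cells, force-coupled to calcium signalling, were plated at 4000 cells/well with tetracycline and held overnight at 30 C. After no-wash calcium dye loading, compound-evoked calcium rise over 180 s flagged agonists.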
# TRHR ag: activates the human TRH receptor | P34981 | TRHR cells, calcium flux fluo-8, FDSS agonist mode | activation, % at 2 µM | hit rate 0.18% among 360,000; further: 0% is about no effect
#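 Read-out: compound-evoked intracellular calcium rise in TRHR cells, fluo-8 dye, kinetic FDSS fluorescence at 1 s/cycle following a 10-cycle baseline. Cells cultured overnight before dye loading (30 min–1.5 h, RT).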
# Starred values were filed as active, the others as inactive; x = not tested or not shown. Unless noted, no stated cut-off is given here; in the data, active means activation above about 30%; inactive means the rest.
SMILES,D1 potentiator,D1 antagonist,TRHR PAM,D1 agonist,TRHR ag
NC(=O)CSc1ccc(S(=O)(=O)N2CCCCC2)cn1,x,7.3,4.0,40.7*,7.6
CC1CCCCC12NC(=O)N(CC(=O)N1CCN(c3ncccn3)CC1)C2=O (stereo not given),2.6,21.5,16.1,-0.2,0.2
Clc1ccc(/C=N/NC2=Nc3cccc4cccc2c34)cc1,-8.3,-33.1*,-3.1,6.7,0.2
CCSC1=NSC2=NC(=O)/C(=C\c3coc4ccccc4c3=O)C(=N)N12,3.5,-42.8*,52.0*,324.9*,179.0*
COc1cc(CNCCN(C)C)c(Br)cc1OCC(=O)NCc1ccccc1,-3.5,-33.6*,-0.8,3.4,0.4
COCC(C)Nc1ncnc2c1cnn2-c1ccc(C)c(C)c1 (stereo not given),-1.9,-26.3,2.4,-3.5,0.0
C=CCNc1nc(Nc2ccc([N+](=O)[O-])cc2)nc(OCC)n1,-9.2,-54.6*,0.5,2.9,0.5
CCOc1ccc(NC(=O)Cn2c(=O)n(CCCC(=O)NCCc3ccc(Cl)cc3)c(=O)c3ccccc32)cc1,-0.8,11.9,1.7,0.3,0.0
COC(=O)CC1C(=O)NCCN1C(=S)Nc1ccc(F)cc1 (stereo not given),-5.3,-36.8*,-2.8,2.5,0.5
COc1cccc(CNC(=O)Cn2c(=O)oc3cc(S(=O)(=O)N4CCCCCC4)ccc32)c1,-2.3,-12.5,-1.5,7.7,-0.5
O=S(=O)(c1ccc(Cl)cc1)N1CCN(c2nc(-c3ccc(Cl)cc3)nc3ccccc23)CC1,2.1,-36.2*,-0.9,0.0,-1.2
Cc1nc2nc(CNC(=O)c3cccc(F)c3)nn2c(C)c1CCC(=O)Nc1ccc(F)cc1,-0.9,17.2,-6.3,-0.5,-0.5
CCCCCCn1c(SCC(C)C)nc2c1c(=O)[nH]c(=O)n2C,-2.6,2.1,-4.7,-0.8,0.0
COc1ccccc1N1CCN(S(=O)(=O)c2c(C)sc3ncn(CC(=O)Nc4ccc(C)cc4Br)c(=O)c23)CC1,-0.2,4.1,0.4,-1.6,0.2
COC(=O)c1ccc(NC(=O)CCN2C(=O)NC(C)(C)C2=O)cc1,-1.7,-3.6,-4.3,3.2,0.4
Cc1cccc2c1-c1sc(C(=O)Nc3cccc([N+](=O)[O-])c3C)cc1CO2,-14.2,-6.3,20.4,31.2*,0.0
COc1ccc(OCCSc2nnc(CCNC(=O)c3ccc(Cl)c(Cl)c3)n2C)cc1,-4.8,-36.2*,-5.9,0.8,1.3
COc1ccccc1CNC(=O)C1CCCN(C(=O)c2cnn(-c3ccc(F)cc3)c2-n2cccc2)C1 (stereo not given),-2.5,-18.2,-7.7,4.1,-1.0
CC(=O)c1cc(C#N)c(N2CCCC2)nc1C,2.8,-36.3*,-3.1,7.3,0.4
CCc1ccc(Sc2cc(C(=O)NC(C)CC)c3ccccc3n2)cc1 (stereo not given),-0.9,-27.3,-4.1,0.9,0.5
CC(NC(=O)c1cccnc1)C(c1cccs1)N1CCN(C)CC1 (stereo not given),x,-38.7*,7.6,3.0,0.3
COc1cccc(NC(=O)COC(=O)C2CC(=O)N(c3ccc(C)cc3)C2)c1 (stereo not given),-3.5,-6.1,1.3,1.9,-1.1
Cc1onc(-c2ccccc2)c1C(=O)NC(=S)NNC(=O)c1ccc(O)cc1O,2.9,-17.7,-4.0,2.4,-0.9
CCOC(=O)C1CCCN(C(=O)COc2ccccc2O)C1 (stereo not given),1.8,7.4,-4.5,3.3,0.4
CCC1CCCCN1CCCNC(=O)CCC(=O)N1CCOc2ccccc21 (stereo not given),0.4,-30.2*,3.9,5.0,-0.5
SMILES,D1 potentiator,D1 antagonist,TRHR PAM,D1 agonist,TRHR ag
C#CCOCCOCCOCCNc1nc(N2CCN(C(=O)CCCCCCCCCCNC(=O)[C@H](CCCCN)n3cc(C)nn3)CC2)nc(N2CCN(C(=O)CCCCCCCCCCNC(=O)[C@H](CCCCN)n3cc(CCCC(=O)O)nn3)CC2)n1,-3.2,14.2,6.9,30.4*,-0.2
CCCc1cnc2c(c1SCC(=O)N(C)c1ccccc1)c(=O)n(C)c(=O)n2C,-2.5,x,6.5,-3.7,-0.6
CCc1nc2cccnc2n1-c1ccc(CC(=O)Nc2ccc(C)cc2)cc1,-4.3,4.3,0.2,0.0,-0.9
CN1C(=O)NC(c2ccccc2[N+](=O)[O-])C2=C1CCCC2=O (stereo not given),-3.5,-0.2,2.9,1.6,2.3
CC(C)c1ccc(NC(=O)Cn2c(=O)oc3cc(S(=O)(=O)N4CCCC4)ccc32)cc1,-2.6,-35.8*,-2.6,3.7,-0.3
NC(=O)c1ccsc1NC(=O)COC(=O)Cc1ccsc1,-8.0,-38.6*,-8.5,9.9,0.7
COc1cccc(NC(=O)c2oc3ccccc3c2NC(=O)C23CC4CC(CC(C4)C2)C3)c1,1.7,-0.9,2.6,2.1,1.1
Cc1nn(CC(=O)NCCCN2CC(C)CC(C)C2)c(=O)c2cccn12 (stereo not given),-3.7,-1.7,4.0,4.1,0.4
CCC(=O)c1cc(F)ccc1OCC(=O)N1CCN(c2ccc(F)cc2)CC1,-7.8,-33.8*,-5.5,6.5,-0.3
O=C(COc1ccccc1)N1CCN(C(=O)c2cccs2)CC1,-4.4,-3.0,2.1,0.6,-0.1
CCc1ccc2nc(SCC(=O)N(CC)CC)c(C#N)cc2c1,-8.2,-45.6*,1.6,1.0,-0.1
OCCNCCCCOc1ccc(OCc2ccccc2)cc1,-14.3,-30.6*,13.8,46.5*,1.0
COc1ccc(N2C(=NC(=O)C3CCCO3)SC3CS(=O)(=O)CC32)cc1 (stereo not given),-4.1,11.9,-3.6,3.5,0.8
CC(C)c1ccc(CNC(=O)C(=O)NCCCn2ccnc2)cc1,0.0,-5.2,31.9*,3.9,0.1
c1ccc(Cn2nnnc2CN2CCOCC2)cc1,-11.1,-33.6*,2.8,4.3,0.4
CCN1C(=O)/C(=C2/C=CC=CN2C)SC1=S,-1.1,-32.8*,-2.7,1.9,1.3
Cc1csc(Nc2cccc3ccccc23)n1,-6.3,-45.8*,10.7,-0.4,0.2
O=C(O)c1ccc(CNCc2cc(Cl)ccc2O)cc1,0.6,x,6.0,0.3,0.1
CCCCOC(=O)CSc1nc(N)c(C#N)c(-c2ccc(OC)cc2)c1C#N,-4.5,-11.0,1.4,8.4,0.8
O=C(Nc1ccccc1)c1ccccc1NS(=O)(=O)c1ccc(Cl)s1,-8.2,-35.0*,-2.9,29.7,5.6
CC(NC(=O)c1c(F)cccc1Cl)c1ccc(-n2ccnc2)cc1 (stereo not given),-0.6,-1.8,0.8,2.6,-0.8
CC(C)(C)CN1CCNC(=O)C1CC(=O)NCCc1cnn(-c2ccccc2)c1 (stereo not given),-5.2,-1.1,1.7,1.3,0.2
COc1cc(/C=C(/C#N)C(=O)NCc2ccccc2)cc(OC)c1OC,-2.8,23.5,-7.2,1.0,0.2
COC(=O)Cn1cc(/C=N/NC(=O)c2ccc(C#N)cc2F)c2ccccc21,1.8,-39.1*,-5.2,5.0,0.3
Cc1ccc([N+](=O)[O-])cc1NC(=O)CCSc1ccc(Cl)cc1,-9.2,-41.8*,-4.5,34.2*,-1.5

# Screening results (PubChem)
